This note sets out measurements from PubChem BioAssay (NCI).

This is part of a sample that, as a whole, favours compounds with a hit. Of some 79,000 tested, about 15% had one in any assay. Active and inactive are the calls of the source. Cut-off read from the data, not from the text of the source: active = growth inhibition above about 70%; inactive = the rest.

A short description of the test: NCI Yeast Anticancer Drug Screen. Data for the rad50 strain (AID 155).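 Note: 0% = growth of vehicle-only cultures of the same strain.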 The note with it: S. cerevisiae rad50 strain growth inhibition; at 50.0 µM; hits give high values. How it is done:
Growth inhibition of yeast strains with defined genetic alterations is measured as a screen for potential anti-cancer activity. Selected strains with alterations in DNA damage repair or cell cycle control were exposed to compounds and growth inhibition was measured relative to vehicle treated controls. The strain used in this assay is rad50
For `CN1C2CCC1CC1(C2)SCCS1`, the growth inhibition is 2.5% (inactive).
Under `C/C=C/C(=O)[O-].N.N.N.N.N.[Co+3].[O-][Cl+3]([O-])([O-])[O-]` stands -10.4% (inactive); under `O=S(=O)(c1ccc(O)cc1)c1ccccc1O`, -1.95% (inactive).
Under `CCCCCCCCCCC(C(=O)c1ccccc1)N1CCOCC1` (stereo not given) stands -14.7% (inactive); under `O=Cc1ccccc1O.[Nd]`, -0.65% (inactive).
`[Cl][Rh]([Cl])([Cl])[Cl].[NH-]CC[NH-]`: the growth inhibition is 17.2% (inactive).
Under `CC1OC(OC2CCC3(C=O)C4CCC5(C)C(C6=CC(=O)OC6)CCC5(O)C4CCC3(O)C2)C(O)C(O)C1O` (stereo not given) stands 14.3% (inactive).
Under `C=CC(Cl)OC(=O)C(C)O` (stereo not given) stands 16.5% (inactive); under `O=C(COc1cccc(Cl)c1)NCc1ccccc1NC(=O)c1ccc(S(=O)(=O)F)cc1`, 95.2% (active).
Consider `O=C(COc1ccccc1Cl)Nc1ccc[n+](Cc2ccc(S(=O)(=O)F)cc2)c1`, for which the growth inhibition is -20.9% (inactive).
In the case of `CC1(C)N=C(N)N=C(N)N1c1ccc(CCC(=O)Nc2cccc(S(=O)(=O)F)c2)c(Cl)c1`, the growth inhibition was 57.7% (inactive).
Under `CC(=O)C(C)(C)C` stands 0% (inactive); under `CCCC1(C(C)C)C(=O)NC(=S)NC1=O`, 10.7% (inactive).
Under `NC(Cc1c[nH]c2cc([N+](=O)[O-])ccc12)C(=O)O` (stereo not given) stands 13.8% (inactive).
`C[n+]1ccc2ccccc2c1-c1c2ccccc2cc[n+]1C`: the growth inhibition is 27.4% (inactive).
As to `Nc1cc([N+](=O)[O-])cc([N+](=O)[O-])c1`, the growth inhibition is -6.6% (inactive).
For the compound `CCCC(OP(=S)(OCC)OCC)c1ccc(Cl)cc1` (stereo not given), the growth inhibition was -22.5% (inactive).
In the case of `c1ccc2sc(SNC3CCCCC3)nc2c1`, the growth inhibition is -29.7% (inactive).
Under `O=S1(=O)CCCCO1` stands -6% (inactive); under `COc1ccc2[nH]c3c(c2c1)CCNC3C` (stereo not given), 2.3% (inactive); under `OC1NC2CC3NC(O)C(O)NC3CC2NC1O` (stereo not given), -16.6% (inactive).
Under `CCP(c1ccccc1)c1ccccc1` stands -0.4% (inactive); under `CC(=O)[O][Sn]([CH2]C1CCCC1)([CH2]C1CCCC1)[CH2]C1CCCC1`, 99.3% (active); under `Oc1ccccc1C=NCCN=Cc1ccccc1O.[Cu]`, 15.4% (inactive).
With `CCOP(=O)(OCC)SC=C(Cl)Cl`, the growth inhibition is -12.9% (inactive).
Under `O=C(O)C(F)F` stands -16.9% (inactive); under `CC1C2C=CC1C(c1c3ccc(=O)cc-3oc3cc(O)ccc13)C2C(=O)O` (stereo not given), -4.85% (inactive); under `Cc1ncc(CNC(=O)N(CCCl)N=O)c(N)n1`, 0.45% (inactive).
As for `NC(CCSCCF)C(=O)O` (stereo not given), the growth inhibition was 36.9% (inactive).
Under `O=c1ccc2c(O)c3ccoc3cc2o1` stands -14.7% (inactive); under `O=[N+]([O-])c1ccc(O)c(C=NCCN=Cc2cc([N+](=O)[O-])ccc2O)c1.[Zn+2]`, 15.4% (inactive); under `CCc1c2c(c(C)n1C)C(c1ccccc1)=NCC(=O)N2`, 8.1% (inactive).
Under `Cc1cccc(CCl)c1` stands -7.05% (inactive); under `c1ccc(-c2csc3[nH]c4ccccc4[n+]23)cc1`, 19.4% (inactive).
Under `CSc1ccc([As](=O)(O)O)cc1` stands 15.2% (inactive); under `COC(=O)C1C(C)N1P(=O)(OC)OC` (stereo not given), 7.3% (inactive).
Take `CCCCCCCCCCCCP(=O)(O)OCC(N)C(=O)O` (stereo not given): the growth inhibition is -0.9% (inactive).
For `CC1OC(O[C@@H]2C=C3CC[C@@H]4[C@H](CC[C@]5(C)[C@@H](c6ccc(=O)oc6)CC[C@]45O)[C@@]3(C)CC2)C(O)C(OC2OC(CO)C(O)C(O)C2O)C1O` (stereo not given in full), the growth inhibition is 25.7% (inactive).
On to `CN1C(=O)C[N+]([O-])=C(c2ccccc2)c2cc(Cl)ccc21`, for which the growth inhibition is 2.45% (inactive).
On to `NNC(=O)c1ccccc1`, for which the growth inhibition is -1.8% (inactive).
